# From PubChem BioAssay (NCATS)
# Values without a mark were called inactive. Results filed as inconclusive are left out. Where a call stands in place of a potency, no number is given. Activity calls are given as the source filed them. Unless noted, calls come from the whole dose curve; as a rule, active = well fitted curve in the direction sought with a large enough effect; inconclusive = small, poorly fitted or top-dose-only effect, or another doubt; inactive = no such curve, though single readings can be large; an effect the other way counts as inactive or inconclusive.
# Key:
# [1] = biological target: Cytochrome P450 3A4 (Homo sapiens) (UniProt P08684); experiment: qHTS for inhibitors of CYP3A4 against the NCATS DSHEA and TCM libraries (AID 1919971);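 note: inhibition lowers luminescence from luciferin made by CYP3A4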
# Method in brief: (§1)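 Substances were tested against enzyme with a pro-luciferin substrate; minus-enzyme wells served as background. After NADPH-initiated oxidation (30-45 min, RT), light was generated with P450-Glo reagent.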
# [2] = biological target: Cytochrome P450 2D6 (Homo sapiens) (UniProt P10635); experiment: qHTS for inhibitors of CYP2D6 against the NCATS DSHEA and TCM libraries (AID 1919972)
# Method in brief: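 qHTS, concentration–response format with most substances from 19.5 nM. CYP2D6 + pro-luciferin substrate, 15 min with compound, then 1x NADPH regen, 30–45 min RT dark. Glo detection 30 min, luminescence. Quinidine control.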
# [3] = biological target: Cytochrome P450 2C9 (Homo sapiens) (UniProt P11712); experiment: qHTS for inhibitors of CYP2C9 against the NCATS DSHEA and TCM libraries (AID 1919973);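 note: luminogenic pro-luciferin CYP2C9 substrate turned into luciferin with NADPH regeneration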
# Method in brief: as §1
# [4] = biological target: Cytochrome P450 2C19 (Homo sapiens) (UniProt P33261); experiment: qHTS for inhibitors of CYP2C19 against the NCATS DSHEA and TCM libraries (AID 1919974);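 note: luminescence from luciferin released by CYP2C19 oxidation of a pro-luciferin substrate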
# Method in brief: as §1
# [5] = KB-3-1 P-gp reporter qHTS against the NCATS DSHEA and TCM libraries (AID 1919975)
# Method in brief: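 Cell viability by CellTiter-Glo luminescence following ~72 h compound exposure (concentration-response). Uses parental, non-P-gp-overexpressing KB-3-1 line, 500 cells/well in DMEM/10% FBS, attached ~4 h before dosing.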
# [6] = biological target: Cytochrome P450 1A2 (Homo sapiens) (UniProt P05177); experiment: qHTS for inhibitors of CYPIA2 against the NCATS DSHEA and TCM libraries (AID 1919976)
# Method in brief: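 Luminescence read-out: pro-luciferin converted to D-luciferin by CYP1A2, detected with P450-Glo reagent after 30 min RT. Enzyme plus substrate got compounds for 15 min RT; NADPH regeneration solution (final 1x) started a 30-45 min reaction, light-protected.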
# [7] = qHTS Counterscreen for compound interference against the NCATS DSHEA and TCM libraries (AID 1919978); conditions: firefly luciferase detection reagent interference, luminescence;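 note: compounds preincubated with 1 µM D-luciferin or buffer before detection reagent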
# Method in brief: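 With 1 uM D-luciferin or phosphate buffer only, compounds at final 19.5 nM–39.8 uM were incubated for 15 min at room temperature. Luciferase detection reagent was then added, and luminescence was measured after a further 30 min at room temperature.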
# [8] = Dual reporter qHTS for agonist of Pregnane X Receptor (hPXR) against the NCATS DSHEA and TCM libraries: Fluorescence readout (AID 1920058)
# Method in brief: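 Fluorescence read-out for cell viability: CellTiter-Fluor, 1 h at 37 °C, Ex/Em 405/540 nm. This followed ~24 h treatment of hPXR-Luc HepG2 cells with substances in agonist mode.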
# [9] = biological target: Nuclear receptor subfamily 1 group I member 2 (Homo sapiens) (UniProt O75469); experiment: Dual reporter qHTS for agonist of Pregnane X Receptor (hPXR) against the NCATS DSHEA and TCM libraries: Luminescence readout (AID 1920059)
# Method in brief: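 hPXR-Luc HepG2 cells, 2000/well in 5% charcoal-stripped FBS medium, attached 5 h, then exposed 24 h at 37C to compounds. Viability by CellTiter-Fluor, then luciferase luminescence with ONE-Glo.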
# [10] = biological target: Nuclear receptor subfamily 1 group I member 2 (Homo sapiens) (UniProt O75469); experiment: Dual reporter qHTS for antagonist of Pregnane X Receptor (hPXR) against the NCATS DSHEA and TCM libraries: Luminescence Readout (AID 1920060);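 note: HepG2 cells carrying hPXR luciferase reporter stimulated with rifampicin at 2 µM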
# Method in brief: (§2)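 Antagonist mode: rifampicin 2 uM final co-added with compounds to hPXR-LucHepG2 cells for 24 h at 37C. Viability by CellTiter-Fluor, Ex/Em 405/540 nm, 1 h; reporter by ONE-Glo luminescence.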
# [11] = Dual reporter qHTS for antagonist of Pregnane X Receptor (hPXR) against the NCATS DSHEA and TCM libraries: Fluorescence Readout (AID 1920061)
# Method in brief: as §2
# [12] = qHTS drug screen for cell cycle checkpoint inhibitors in PARPi-resistant BRCA-mutant ovarian cancer cell lines. (AID 1963452; calls by dose curve; note: potency is the fitted concentration of half-maximal effect); conditions: PEO1/OlaR viability, CellTiter-Glo luminescence, 96 h
# Method in brief: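 PEO1, PEO4 and PEO1/OlaR ovarian cancer cells, 600 per well, exposed 96 h at 37C to a dilution series. Viability read by CellTiter-Glo luminescence, normalized to DMSO and empty wells; activity summarized as Z-AUC.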
# [13] = biological target: Phospholipid hydroperoxide glutathione peroxidase GPX4 (Homo sapiens) (UniProt P36969); experiment: Primary qHTS Assay for Inhibitors of Recombinant Selenoprotein Glutathione Peroxidase 4 (GPX4) (AID 1845192); note: nearly all actives have a fitted effect of over 65% in size
# Method in brief: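 Steps: GPX4 plus compound, 30 min RT; add GR/GSH/NADPH master mix; start with cumene hydroperoxide; read 340/450 nm fluorescence at 0 and 15 min. Finals were 200 nM GPX4, 1 mM GSH, 0.5 mM CHP, 0.5 mM NADPH, 100 nM GR.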
# [14] = qHTS profiling for inhibitors of Plasmodium falciparum proliferation (AID 504749); note: nearly all actives have a fitted effect of over 60% in size; note: potency is the fitted concentration of half-maximal effect; conditions: P. falciparum in erythrocytes, SYBR Green DNA, 72 h
# Method in brief: (§3)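 SYBR Green fluorescence (ex 485 nm, em 535 nm) reports parasite DNA after 72 h compound exposure of infected red cells at 0.3% parasitemia, 2.5% hematocrit; signal normalized to 0.29 uM artemisinin and vehicle wells.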
# 3D7 = experiment: as above; conditions: P. falciparum in erythrocytes, SYBR Green DNA, 72 h; series mostly up to 28.7 µM
# Method in brief: as §3
# 7G8 = experiment: as above; conditions: P. falciparum in erythrocytes, SYBR Green DNA, 72 h; series mostly up to 28.7 µM
# Method in brief: as §3
# [15] = at 12.8 µM (top of the series), parasite line A
# [16] = at 12.8 µM (top of the series), parasite line B
# [17] = at 28.7 µM (top of the series), parasite line A
# [18] = at 28.7 µM (top of the series), parasite line B
# Chain of Phospholipid hydroperoxide glutathione peroxidase GPX4 (Homo sapiens) (P36969 whole entry, looked up): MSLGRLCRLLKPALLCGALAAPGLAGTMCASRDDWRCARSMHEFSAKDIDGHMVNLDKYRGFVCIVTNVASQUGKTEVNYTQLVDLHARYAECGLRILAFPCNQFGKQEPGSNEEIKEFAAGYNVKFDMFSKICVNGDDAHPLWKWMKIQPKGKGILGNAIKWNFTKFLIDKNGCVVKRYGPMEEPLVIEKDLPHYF
# Chain of Nuclear receptor subfamily 1 group I member 2 (Homo sapiens) (O75469 whole entry, looked up): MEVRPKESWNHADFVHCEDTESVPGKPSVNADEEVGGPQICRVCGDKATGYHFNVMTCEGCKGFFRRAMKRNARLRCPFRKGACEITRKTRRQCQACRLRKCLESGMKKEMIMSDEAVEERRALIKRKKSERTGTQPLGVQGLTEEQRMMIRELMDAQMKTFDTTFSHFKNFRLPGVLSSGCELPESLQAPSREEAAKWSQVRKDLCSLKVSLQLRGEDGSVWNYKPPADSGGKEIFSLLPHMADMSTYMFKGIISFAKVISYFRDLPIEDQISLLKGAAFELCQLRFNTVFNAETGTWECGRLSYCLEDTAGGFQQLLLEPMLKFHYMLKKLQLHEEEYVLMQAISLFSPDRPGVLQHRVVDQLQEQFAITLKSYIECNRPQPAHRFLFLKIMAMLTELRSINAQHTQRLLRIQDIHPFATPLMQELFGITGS
# Chain of Cytochrome P450 1A2 (Homo sapiens) (P05177 whole entry, looked up): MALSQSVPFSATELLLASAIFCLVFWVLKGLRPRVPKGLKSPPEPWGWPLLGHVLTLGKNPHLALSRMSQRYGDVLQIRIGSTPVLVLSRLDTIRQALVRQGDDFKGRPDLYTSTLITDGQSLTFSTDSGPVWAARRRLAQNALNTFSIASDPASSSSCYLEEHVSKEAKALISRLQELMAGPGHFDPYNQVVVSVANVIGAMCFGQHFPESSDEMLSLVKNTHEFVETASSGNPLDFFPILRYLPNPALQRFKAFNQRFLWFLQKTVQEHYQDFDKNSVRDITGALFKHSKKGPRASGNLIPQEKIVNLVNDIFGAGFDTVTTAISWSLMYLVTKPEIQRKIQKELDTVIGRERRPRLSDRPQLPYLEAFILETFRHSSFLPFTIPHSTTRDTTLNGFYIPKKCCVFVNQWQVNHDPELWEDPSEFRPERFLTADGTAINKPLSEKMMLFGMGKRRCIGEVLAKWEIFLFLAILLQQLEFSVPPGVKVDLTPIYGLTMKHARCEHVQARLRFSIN
# Chain of Cytochrome P450 3A4 (Homo sapiens) (P08684 whole entry, looked up): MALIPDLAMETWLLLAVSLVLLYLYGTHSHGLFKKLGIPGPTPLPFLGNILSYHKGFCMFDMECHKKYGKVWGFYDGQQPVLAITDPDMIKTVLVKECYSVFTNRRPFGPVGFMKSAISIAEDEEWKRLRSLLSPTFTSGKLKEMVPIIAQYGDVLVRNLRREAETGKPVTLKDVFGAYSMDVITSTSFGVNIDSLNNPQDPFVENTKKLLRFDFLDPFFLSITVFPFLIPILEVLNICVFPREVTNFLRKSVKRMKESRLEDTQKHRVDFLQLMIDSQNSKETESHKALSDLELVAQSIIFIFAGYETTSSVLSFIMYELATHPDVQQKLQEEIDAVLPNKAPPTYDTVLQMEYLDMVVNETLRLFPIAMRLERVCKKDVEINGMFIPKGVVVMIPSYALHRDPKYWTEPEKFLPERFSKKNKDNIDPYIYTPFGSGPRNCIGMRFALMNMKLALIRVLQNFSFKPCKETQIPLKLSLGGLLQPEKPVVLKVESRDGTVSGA
# Chain of Cytochrome P450 2D6 (Homo sapiens) (P10635 whole entry, looked up): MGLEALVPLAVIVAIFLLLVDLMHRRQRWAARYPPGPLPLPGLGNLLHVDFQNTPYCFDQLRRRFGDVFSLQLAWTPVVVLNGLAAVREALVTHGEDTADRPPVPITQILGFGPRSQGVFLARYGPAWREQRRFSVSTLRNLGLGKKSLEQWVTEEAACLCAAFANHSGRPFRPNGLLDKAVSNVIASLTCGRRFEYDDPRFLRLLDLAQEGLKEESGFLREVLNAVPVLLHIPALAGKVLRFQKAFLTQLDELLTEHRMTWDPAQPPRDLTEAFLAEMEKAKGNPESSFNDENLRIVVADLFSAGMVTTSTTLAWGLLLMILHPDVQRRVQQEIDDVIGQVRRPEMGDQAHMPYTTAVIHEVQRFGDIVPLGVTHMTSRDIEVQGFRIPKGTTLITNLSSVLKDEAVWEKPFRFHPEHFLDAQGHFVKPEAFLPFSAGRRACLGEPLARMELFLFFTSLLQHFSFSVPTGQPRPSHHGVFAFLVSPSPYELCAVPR
# Chain of Cytochrome P450 2C9 (Homo sapiens) (P11712 whole entry, looked up): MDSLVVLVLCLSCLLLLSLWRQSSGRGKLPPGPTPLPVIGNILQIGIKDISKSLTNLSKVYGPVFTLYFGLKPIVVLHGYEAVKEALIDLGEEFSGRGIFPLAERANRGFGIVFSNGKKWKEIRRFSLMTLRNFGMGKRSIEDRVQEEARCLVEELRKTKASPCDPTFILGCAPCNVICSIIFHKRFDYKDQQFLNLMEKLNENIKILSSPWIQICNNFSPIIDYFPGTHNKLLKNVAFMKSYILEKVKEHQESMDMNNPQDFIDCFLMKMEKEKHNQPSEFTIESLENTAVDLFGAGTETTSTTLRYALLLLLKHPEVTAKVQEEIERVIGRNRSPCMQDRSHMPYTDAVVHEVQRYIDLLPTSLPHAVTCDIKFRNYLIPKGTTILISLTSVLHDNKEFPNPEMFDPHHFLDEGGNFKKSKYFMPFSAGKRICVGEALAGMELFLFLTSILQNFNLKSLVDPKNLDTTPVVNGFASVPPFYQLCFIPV
# Chain of Cytochrome P450 2C19 (Homo sapiens) (P33261 whole entry, looked up): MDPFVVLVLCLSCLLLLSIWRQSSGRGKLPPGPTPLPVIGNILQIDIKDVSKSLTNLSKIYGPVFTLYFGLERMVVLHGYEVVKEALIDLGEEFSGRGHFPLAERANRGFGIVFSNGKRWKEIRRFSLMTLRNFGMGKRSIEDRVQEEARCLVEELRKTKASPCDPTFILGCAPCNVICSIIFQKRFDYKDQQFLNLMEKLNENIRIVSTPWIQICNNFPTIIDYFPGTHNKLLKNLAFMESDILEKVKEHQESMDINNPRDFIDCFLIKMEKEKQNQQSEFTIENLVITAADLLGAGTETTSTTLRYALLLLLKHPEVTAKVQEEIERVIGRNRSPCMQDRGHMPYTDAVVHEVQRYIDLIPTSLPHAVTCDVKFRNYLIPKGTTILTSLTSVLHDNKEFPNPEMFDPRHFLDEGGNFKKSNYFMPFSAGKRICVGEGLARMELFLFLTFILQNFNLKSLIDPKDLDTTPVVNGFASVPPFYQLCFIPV
compound,measurement,setting,value
OC1C(O)C(O)C(O)C(O)C1O (configuration not stated),outcome,[1],inactive
same,outcome,[2],inactive
same,outcome,[3],inactive
same,outcome,[4],inactive
same,outcome,[5],inactive
same,outcome,[6],inactive
same,max response,[7],2.31%
same,outcome,[8],inactive
same,outcome,[9],inactive
same,outcome,[10],inactive
same,outcome,[11],inactive
Nc1nc(Cl)nc2c1ncn2[C@@H]1O[C@H](CO)[C@@H](O)[C@@H]1F,Potency,[12],0.0977 µM (active)
CNCCc1ccccn1,Potency,[13],inactive
same,"activity, negative = inhibition",[14]; [15],6.01%
same,"activity, negative = inhibition",[14]; [16],8.04%
same,Potency,3D7,inactive
same,Potency,7G8,inactive
CCOc1ccccc1C(N)=O,Potency,[13],inactive
same,"activity, negative = inhibition",[14]; [17],-8%
same,"activity, negative = inhibition",[14]; [18],15.4%
same,Potency,3D7,inactive
same,Potency,7G8,inactive
COc1cc(C)nc(-n2nc(C)cc2OC)n1,Potency,[13],inactive
same,"activity, negative = inhibition",[14]; [15],3.73%
same,"activity, negative = inhibition",[14]; [16],-3.99%
same,Potency,3D7,inactive
same,Potency,7G8,inactive
CCCCCCCCCCCCCCCCO,Potency,[13],inactive
same,"activity, negative = inhibition",[14]; [17],1.6%
same,"activity, negative = inhibition",[14]; [18],8.58%
same,Potency,3D7,inactive
same,Potency,7G8,inactive
CCOC(=O)c1c(N)sc2c1CCN(Cc1ccccc1)C2,Potency,[13],inactive
same,Potency,[14]; parasite line A,10 µM (active)
same,Potency,[14]; parasite line B,5.01 µM (active)
same,Potency,3D7,11.2 µM (active)
same,Potency,7G8,6.31 µM (active)
Cc1cc(C)cc(OCC2CNC(=O)O2)c1 (configuration not stated),Potency,[13],inactive
same,"activity, negative = inhibition",[14]; [17],-4.76%
same,"activity, negative = inhibition",[14]; [18],4.34%
same,Potency,3D7,inactive
same,Potency,7G8,inactive
Cc1cc(NS(=O)(=O)c2ccc(N)cc2)nc(C)n1,Potency,[13],inactive
same,"activity, negative = inhibition",[14]; [17],9.36%
same,"activity, negative = inhibition",[14]; [18],5.66%
same,Potency,3D7,inactive
same,Potency,7G8,inactive
NC(N)=NCc1cccc(I)c1,Potency,[13],inactive
same,"activity, negative = inhibition",[14]; [17],-25.5%
same,"activity, negative = inhibition",[14]; [18],-23.4%
same,Potency,3D7,inactive
same,Potency,7G8,inactive
CCOC(=O)c1ccc(N)cc1,Potency,[13],inactive
same,"activity, negative = inhibition",[14]; [15],6.05%
same,"activity, negative = inhibition",[14]; [16],7.01%
same,Potency,3D7,inactive
same,Potency,7G8,inactive
CCCCCN=C(N)N/N=C/c1c[nH]c2ccc(OC)cc12,Potency,[13],inactive
same,Potency,[14]; parasite line A,8.91 µM (active)
same,Potency,[14]; parasite line B,12.6 µM (active)
same,Potency,3D7,8.91 µM (active)
same,Potency,7G8,1 µM (active)
NC(=O)c1ccccc1O,Potency,[13],inactive
same,"activity, negative = inhibition",[14]; [17],4.99%
same,"activity, negative = inhibition",[14]; [18],15.1%
same,Potency,3D7,inactive
same,Potency,7G8,inactive
C#C[C@]1(O)CC[C@H]2[C@@H]3CCC4=Cc5oncc5C[C@]4(C)[C@H]3CC[C@@]21C,Potency,[13],inactive
same,"activity, negative = inhibition",[14]; [17],-28.2%
same,"activity, negative = inhibition",[14]; [18],-11.7%
same,Potency,3D7,inactive
same,Potency,7G8,inactive
OCCOCCN1CCN(C2=Nc3ccccc3Sc3ccccc32)CC1,Potency,[13],inactive
same,"activity, negative = inhibition",[14]; [17],0.502%
same,"activity, negative = inhibition",[14]; [18],13.4%
same,Potency,3D7,inactive
same,Potency,7G8,inactive
O=C1C(CCS(=O)c2ccccc2)C(=O)N(c2ccccc2)N1c1ccccc1 (configuration not stated),Potency,[13],inactive
same,"activity, negative = inhibition",[14]; [15],-4.48%
same,"activity, negative = inhibition",[14]; [16],5.16%
same,Potency,3D7,inactive
same,Potency,7G8,inactive
CCCc1ncc(C[n+]2ccccc2C)c(N)n1,Potency,[13],inactive
same,"activity, negative = inhibition",[14]; [15],11.9%
same,"activity, negative = inhibition",[14]; [16],12%
same,Potency,3D7,inactive
same,Potency,7G8,inactive
CCCCCCCCCCCCCC(=O)OC(C)C,Potency,[13],inactive
same,"activity, negative = inhibition",[14]; [17],2.55%
same,"activity, negative = inhibition",[14]; [18],10.9%
same,Potency,3D7,inactive
same,Potency,7G8,inactive
Nc1nc(-c2ccccc2)c(Br)c(=O)[nH]1,Potency,[13],inactive
same,"activity, negative = inhibition",[14]; [17],-7.1%
same,"activity, negative = inhibition",[14]; [18],1.53%
same,Potency,3D7,inactive
same,Potency,7G8,inactive
O=C(O)CCNC(=O)c1ccccc1,Potency,[13],inactive
same,"activity, negative = inhibition",[14]; [17],0.623%
same,"activity, negative = inhibition",[14]; [18],11.8%
same,Potency,3D7,inactive
same,Potency,7G8,inactive
N/C(=N\N=C\c1ccc(Cl)cc1)N/N=C/c1ccc(Cl)cc1,Potency,[13],inactive
same,Potency,[14]; parasite line A,3.16 µM (active)
same,Potency,[14]; parasite line B,5.01 µM (active)
same,Potency,3D7,3.98 µM (active)
same,Potency,7G8,2.82 µM (active)
CC(C)(C)NC[C@H](O)COc1cccc2c1CCCC2=O,Potency,[13],inactive
same,"activity, negative = inhibition",[14]; [15],5.04%
same,"activity, negative = inhibition",[14]; [16],7.33%
same,Potency,3D7,inactive
same,Potency,7G8,inactive
COc1ccc(-c2cc(C(F)F)nn2-c2ccc(S(N)(=O)=O)cc2)cc1F,Potency,[13],inactive
same,"activity, negative = inhibition",[14]; [17],1.08%
same,"activity, negative = inhibition",[14]; [18],-0.185%
same,Potency,3D7,inactive
same,Potency,7G8,inactive
O=C1C(=O)c2ccccc2C(O)=C1C1CCC(c2ccc(Cl)cc2)CC1 (configuration not stated),Potency,[13],inactive
same,Potency,[14]; parasite line A,0.0014 µM (active)
same,Potency,[14]; parasite line B,0.0032 µM (active)
same,Potency,3D7,0.0032 µM (active)
same,Potency,7G8,0.0011 µM (active)
CC(C)Nc1cccnc1N1CCN(C(=O)c2cc3cc(NS(C)(=O)=O)ccc3[nH]2)CC1,Potency,[13],inactive
same,"activity, negative = inhibition",[14]; [17],-10.7%
same,"activity, negative = inhibition",[14]; [18],24%
same,Potency,3D7,inactive
same,Potency,7G8,12.6 µM (active)
COc1cc(O)c(C(=O)c2ccccc2)cc1S(=O)(=O)O,Potency,[13],inactive
same,"activity, negative = inhibition",[14]; [17],-0.769%
same,"activity, negative = inhibition",[14]; [18],4.93%
same,Potency,3D7,inactive
same,Potency,7G8,11.2 µM (active)
C#C[C@]1(O)CC[C@H]2[C@@H]3CCc4cc(OC)ccc4[C@H]3CC[C@@]21C,Potency,[13],inactive
same,"activity, negative = inhibition",[14]; [17],1.32%
same,"activity, negative = inhibition",[14]; [18],15.1%
same,Potency,3D7,inactive
same,Potency,7G8,inactive
